Measured values reported in PubChem BioAssay (NCI).
The panel holds about 79,000 compounds, 15% with a hit somewhere; the sample as a whole holds those more often. A number with no mark means an inactive call. Calls of active or inactive are those of the source. Cut-off read from the data, not from the text of the source: active = growth inhibition above about 70%; inactive = the rest.

Assays:
[1] = NCI Yeast Anticancer Drug Screen. Data for the rad50 strain (AID 155);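 note: 0% = growth of vehicle-only cultures of the same strain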; settings: S. cerevisiae rad50 strain growth inhibition, hits give high values
Method in brief: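 Relative growth inhibition (compound vs vehicle) was measured in yeast with a defined repair-gene alteration.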

[2] = NCI Yeast Anticancer Drug Screen. Data for the mec2-1 strain (AID 157); settings: S. cerevisiae mec2-1 strain, hits give high values
Method in brief: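 Mutant yeast (mec2-1) grown with compound; growth inhibition relative to vehicle control reported.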

[3] = NCI Yeast Anticancer Drug Screen. Data for the sgs1 mgt1 strain (AID 161);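 note: 0% = growth of cultures given vehicle only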; settings: S. cerevisiae sgs1 mgt1 strain, hits give high values
Method in brief: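 Compounds are added to genetically altered yeast, and growth is compared with cultures given vehicle alone to give percent inhibition.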

[4] = NCI Yeast Anticancer Drug Screen. Data for the cln2 rad14 strain (AID 165);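 note: 0% = growth equal to vehicle treated cultures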; settings: S. cerevisiae cln2 rad14 strain, hits give high values
Method in brief: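 Readout is yeast growth inhibition versus vehicle-treated controls, using a strain with cln2 and rad14 alterations exposed to compound.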

[5] = NCI Yeast Anticancer Drug Screen. Data for the bub3 strain (AID 167); settings: S. cerevisiae bub3 mutant strain, hits give high values
Method in brief: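 Screening used yeast with an engineered genetic alteration affecting cell cycle control. Compound-exposed cultures were compared with vehicle cultures, and reduced growth was taken as inhibition.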

[6] = NCI Yeast Anticancer Drug Screen. Data for the mlh1 rad18 strain (AID 175); settings: S. cerevisiae mlh1 rad18 strain growth inhibition, hits give high values
Method in brief: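 Genetically defined yeast (DNA repair-deficient) exposed to compounds; growth inhibition determined relative to vehicle.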

[7] = at 5.0 µM (retest, dose inferred, filed as 0.5)
[8] = at 50.0 µM (retest, dose inferred, filed as 5.0)

Row | Compound | growth inhibition [1, 7] | growth inhibition [1, 8] | growth inhibition ([1]; at 50.0 µM) | growth inhibition [2, 7] | growth inhibition [2, 8] | growth inhibition ([2]; at 50.0 µM) | growth inhibition [3, 7] | growth inhibition [3, 8] | growth inhibition ([3]; at 50.0 µM) | growth inhibition [4, 7] | growth inhibition [4, 8] | growth inhibition ([4]; at 50.0 µM) | growth inhibition [5, 7] | growth inhibition [5, 8] | growth inhibition ([5]; at 50.0 µM) | growth inhibition [6, 7] | growth inhibition [6, 8] | growth inhibition ([6]; at 50.0 µM)
1 | COc1ccc2c(c1)CCn1c(C)c(COC(=O)NC(C)C)c(COC(=O)NC(C)C)c1-2 | 17% | 98% (active) | 88.7% (active) | 0% | 98% (active) | 92.3% (active) | 33% | 98% (active) | 89.2% (active) | 10% | 97% (active) | 90.3% (active) | 15% | 98% (active) | 88.7% (active) | 17% | 98% (active) | 87.7% (active)
2 | FC(F)(F)c1ccc(Cl)c(NC(=S)SC2CCCCC2)c1 | 5% | 95% (active) | 98.5% (active) | 0% | 97% (active) | 99.2% (active) | 7% | 99% (active) | 99.3% (active) | -30% | 88% (active) | 98.5% (active) | 0% | 98% (active) | 98.8% (active) | 7% | 97% (active) | 98.4% (active)
3 | COc1cccc(C=Nc2ccc(I)cc2)c1O.COc1cccc(C=Nc2ccc(I)cc2)c1O.[Co] | 15% | 56% | 29.4% | 11% | 25% | 11.7% | 12% | 31% | 30.2% | 10% | 19% | 21% | 10% | 9% | 52.1% | 13% | 37% | 19.2%
4 | C/C(=N\NC(=S)Nc1ccc(N(C)C)cc1)c1ccccn1 | -1% | 23% | 72.2% (active) | -4% | 68% | 97.5% (active) | -2% | 74% (active) | 79.7% (active) | 1% | 72% (active) | 31.8% | -1% | 35% | 46.3% | -7% | 78% (active) | 82.3% (active)
5 | CC1=CC(=O)C=C(Br)C1=O | 18% | 99% (active) | 98.8% (active) | 12% | 99% (active) | 99.5% (active) | 6% | 95% (active) | 99.3% (active) | 2% | 41% | 87.7% (active) | 11% | 99% (active) | 99.2% (active) | 13% | 99% (active) | 99.2% (active)
